Where a name gives a salt, the structure may show the parent alone. ± gives the standard deviation of the averaged measurements.

This assay has as its system E. coli TESEC Mtb Alr. Briefly: growth (OD600 after 10 h); higher = more growth (less inhibition). Particulars: arabinose 1000000 nM; compound 0.1 mM; raw OD600 reference: median of DMSO wells 0.193, cell-free background 0.041. How it is done:
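TESEC Mtb Alr E. coli, or the Alr+ wild-type control, in 384-well plates with Prestwick library compounds at 0.1 mM and 1% DMSO, across arabinose induction levels of 1E3 to 1E7 nM. Growth is read as OD600 after 10 h at 37 °C in triplicate biological replicates.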
In the case of `CCC(=O)O[C@@](Cc1ccccc1)(c1ccccc1)[C@@H](C)CN(C)C` [Levopropoxyphene napsylate], the growth worked out at 0.1558 ± 0.001.

For the compound `COP(=O)(OC)C(O)C(Cl)(Cl)Cl` (stereo not given) [Trichlorfon], the growth stood at 0.181 ± 0.0066.

`CCN[C@@H](C)Cc1cccc(C(F)(F)F)c1` [Dexfenfluramine hydrochloride] yielded a growth of 0.174 ± 0.0053.

Take `CN1C(=O)CCS(=O)(=O)C1c1ccc(Cl)cc1` (stereo not given) [Chlormezanone]: the growth worked out at 0.188 ± 0.013.

In turn, `O=c1c2ccccc2[se]n1-c1ccccc1` [Ebselen] displayed a growth of 0.224 ± 0.017.

`C[C@@H]1CN([C@H]2CC[C@](C#N)(c3ccc(F)cc3)CC2)CC[C@]1(C(=O)O)c1ccccc1` [Levocabastine hydrochloride] returned a growth of 0.154 ± 0.0044.

The compound `C[N+]12CCC(CC1)C(OC(=O)C(O)(c1ccccc1)c1ccccc1)C2` (stereo not given) [Clidinium bromide] registered a growth of 0.187 ± 0.01.

In turn, `C[C@]12CCC(=O)C(O)=C1CC[C@@H]1[C@@H]2CC[C@]2(C)C(=O)CC[C@@H]12` [Formestane] displayed a growth of 0.0848 ± 0.0012.

On to `NCCCNCCSP(=O)(O)O` [Amifostine], for which the growth came out at 0.196 ± 0.013.

Turning to `CC(C)(N)Cc1ccccc1` [Phentermine hydrochloride], the growth amounted to 0.193 ± 0.0084.

On to `CN[C@@H]1C[C@@H](c2ccc(Cl)c(Cl)c2)c2ccccc21` [Indatraline hydrochloride], for which the growth came out at 0.03897 ± 0.00015.

`C[C@@H]1CC[C@H]2[C@@H](C)C(=O)O[C@@H]3O[C@@]4(C)CC[C@@H]1[C@]32OO4` [Artemisinin] yielded a growth of 0.109 ± 0.0053.

In turn, `CCCC[N+]1(C)[C@@H]2CC(OC(=O)[C@H](CO)c3ccccc3)C[C@H]1[C@@H]1O[C@@H]12` (stereo not given in full) [Butylscopolammonium (n-) bromide] displayed a growth of 0.185 ± 0.0011.

As to `O=P1(NCCCl)OCCCN1CCCl` (stereo not given) [Ifosfamide], the growth was 0.192 ± 0.0026.

Compound `CCN(C(C)=O)c1cccc(-c2ccnc3c(C#N)cnn23)c1` [Zaleplon] yielded a growth of 0.154 ± 0.0051.

The compound `C[C@]12CCC(=O)C=C1CC[C@@H]1[C@@H]2C(=O)C[C@]2(C)C(=O)CC[C@@H]12` [Adrenosterone] displayed a growth of 0.131 ± 0.011.

Turning to `CN1CCN(C(=O)OC2c3nccnc3C(=O)N2c2ccc(Cl)cn2)CC1` (stereo not given) [Zopiclone], the growth came to 0.18 ± 0.0087.

Regarding `O=C(O)CCCc1ccc(N(CCCl)CCCl)cc1` [Chlorambucil], the growth amounted to 0.191 ± 0.0081.

Compound `CCC1(C)CC(=O)NC(=O)C1` [Bemegride] registered a growth of 0.191 ± 0.0055.

In turn, `CCCCCC[C@H]1C(=O)O[C@H](C)[C@H](NC(=O)c2cccc(NC=O)c2O)C(=O)O[C@@H](C)[C@@H]1OC(=O)CC(C)C` [Antimycin A] came in with a growth of 0.125 ± 0.0067.

The compound `CC(=O)OCC1=C(C(=O)O)N2C(=O)[C@@H](N)[C@H]2SC1` [Cephalosporanic acid, 7-amino] registered a growth of 0.205 ± 0.011.

For `CC(N)C(O)c1ccccc1` (stereo not given) [Phenylpropanolamine hydrochloride], the growth turned out to be 0.19 ± 0.011.

As for `C[C@]12Cc3c[nH]nc3C[C@@H]1CC[C@@H]1[C@@H]2CC[C@@]2(C)[C@H]1CC[C@]2(C)O` [Stanozolol], the growth amounted to 0.141 ± 0.0057.

As for `NC(=O)CN1CCCC1=O` [Piracetam], the growth was 0.184 ± 0.0072.

Consider `O=P1(N(CCCl)CCCl)NCCCO1` (stereo not given) [Cyclophosphamide], for which the growth stood at 0.204 ± 0.022.

Source of the values: the supplement of paper PMC9262897, “Low-cost anti-mycobacterial drug discovery using engineered E. coli” (Nature Communications, 2022).
